Binding signal data for 7 sequences are collected here from publication PMC8384837, “Expanding the binding specificity for RNA recognition by a PUF domain”.

Holding throughout (experiment): yeast three-hybrid, YBZ-1, SC-Leu-His + 0.5 mM 3-AT, 4 days
What all share (details): tags: N-Gal4 AD-HA kept; label: inside an RPR1-promoter hybrid RNA with tandem MS2 sites; ssRNA

The target in one experiment is PUM1 PUF domain R8-GHK (Homo sapiens, UniProt Q14671 828-1176, N1122G;Y1123H;Q1126K). The method, boiled down: (§1)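 A centromeric plasmid in strain YBZ-1 co-expressed Pumilio-1 PUF domain libraries, randomized at the three base-contacting residues of each repeat, with matching RNA elements; the strain carries a LexA–MS2 coat fusion and a HIS3 reporter. After four days on SC-Leu (input) or SC-Leu-His + 0.5 mM 3-AT (selection), the repeat regions were PCR-amplified and Illumina-sequenced. The interaction score is the log change in variant frequency from input to selection, using log2 and a pseudocount of 1 where absent.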
Sequence of PUM1 PUF domain R8-GHK (Q14671 828-1176 N1122G/Y1123H/Q1126K): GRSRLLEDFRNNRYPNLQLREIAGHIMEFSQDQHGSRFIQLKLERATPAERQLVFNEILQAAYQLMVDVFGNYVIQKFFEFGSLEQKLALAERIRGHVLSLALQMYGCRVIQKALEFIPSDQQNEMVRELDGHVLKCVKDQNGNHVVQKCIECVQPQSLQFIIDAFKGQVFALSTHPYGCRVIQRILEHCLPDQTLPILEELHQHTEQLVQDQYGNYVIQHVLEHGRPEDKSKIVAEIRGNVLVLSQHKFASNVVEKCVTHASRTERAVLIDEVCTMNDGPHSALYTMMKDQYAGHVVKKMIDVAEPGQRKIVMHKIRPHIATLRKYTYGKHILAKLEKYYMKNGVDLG

In a further experiment the target is PUM1 PUF domain R8-RWS (Homo sapiens, UniProt Q14671 828-1176, N1122R;Y1123W;Q1126S). The method, boiled down: as §1
Sequence of PUM1 PUF domain R8-RWS (Q14671 828-1176 N1122R/Y1123W/Q1126S): as the sequence (Q14671 828-1176 N1122G/Y1123H/Q1126K) above, with G295R, H296W, K299S counted along it
The target of another experiment is PUM1 PUF domain R3-THF (Homo sapiens, UniProt Q14671 828-1176, C935T;R936H;Q939F). The method, boiled down:
as §1

The target in another experiment is PUM1 PUF domain R4-NNV (Homo sapiens, UniProt Q14671 828-1176, H972N;Q975V). The method, boiled down:
as §1

The target in a further experiment is PUM1 PUF domain R4-PYC (Homo sapiens, UniProt Q14671 828-1176, N971P;H972Y;Q975C). The method, boiled down:
as §1

For another experiment, the target named is PUM1 PUF domain R4-VPG (Homo sapiens, UniProt Q14671 828-1176, N971V;H972P;Q975G). The method, boiled down:
as §1

A further experiment addresses PUM1 PUF domain R4-GRC (Homo sapiens, UniProt Q14671 828-1176, N971G;H972R;Q975C). The method, boiled down:
as §1

Another experiment deals with PUM1 PUF domain R5-THV (Homo sapiens, UniProt Q14671 828-1176, C1007T;R1008H;Q1011V). The method, boiled down:
as §1

For the next experiment, the target named is PUM1 PUF domain R5-RQH (Homo sapiens, UniProt Q14671 828-1176, C1007R;R1008Q;Q1011H). The method, boiled down:
as §1

Another experiment deals with PUM1 PUF domain R3-FRL (Homo sapiens, UniProt Q14671 828-1176, C935F;Q939L). The method, boiled down: as §1
Sequence of PUM1 PUF domain R3-FRL (Q14671 828-1176 C935F/Q939L): as the sequence (Q14671 828-1176 N1122G/Y1123H/Q1126K) above, with C108F, Q112L, G295N, H296Y, K299Q counted along it

Sequence of PUM1 PUF domain R4-NNV (Q14671 828-1176 H972N/Q975V): as the sequence (Q14671 828-1176 N1122G/Y1123H/Q1126K) above, with H145N, Q148V, G295N, H296Y, K299Q counted along it
Sequence of PUM1 PUF domain R4-PYC (Q14671 828-1176 N971P/H972Y/Q975C): as the sequence (Q14671 828-1176 N1122G/Y1123H/Q1126K) above, with N144P, H145Y, Q148C, G295N, H296Y, K299Q counted along it
Sequence of PUM1 PUF domain R4-VPG (Q14671 828-1176 N971V/H972P/Q975G): as the sequence (Q14671 828-1176 N1122G/Y1123H/Q1126K) above, with N144V, H145P, Q148G, G295N, H296Y, K299Q counted along it
Sequence of PUM1 PUF domain R4-GRC (Q14671 828-1176 N971G/H972R/Q975C): as the sequence (Q14671 828-1176 N1122G/Y1123H/Q1126K) above, with N144G, H145R, Q148C, G295N, H296Y, K299Q counted along it
Sequence of PUM1 PUF domain R3-THF (Q14671 828-1176 C935T/R936H/Q939F): as the sequence (Q14671 828-1176 N1122G/Y1123H/Q1126K) above, with C108T, R109H, Q112F, G295N, H296Y, K299Q counted along it
Sequence of PUM1 PUF domain R5-THV (Q14671 828-1176 C1007T/R1008H/Q1011V): as the sequence (Q14671 828-1176 N1122G/Y1123H/Q1126K) above, with C180T, R181H, Q184V, G295N, H296Y, K299Q counted along it
Sequence of PUM1 PUF domain R5-RQH (Q14671 828-1176 C1007R/R1008Q/Q1011H): as the sequence (Q14671 828-1176 N1122G/Y1123H/Q1126K) above, with C180R, R181Q, Q184H, G295N, H296Y, K299Q counted along it

In the case of “GGCUAGAACUAGUGGAUCCCCCGGCGCCCGGCGGCUCGAGCCCGGGUAAGCGUAAAUAGUCUGCAUGCCGCCGGGCGCCAUGCCUGCAGGUCGACUCUAGAAAACAUG”, the figures for the binding signal with PUM1 PUF domain R8-GHK and with PUM1 PUF domain R8-RWS were 2.58 log2 enrichment (interaction score) and 5.59 log2 enrichment (interaction score), respectively.

As for “GGCUAGAACUAGUGGAUCCCCCGGCGCCCGGCGGCUCGAGCCCGGGUAAGUGUAAAUAGUCUGCAUGCCGCCGGGCGCCAUGCCUGCAGGUCGACUCUAGAAAACAUG”, the binding signal in the experiment with PUM1 PUF domain R8-RWS is 4.8 log2 enrichment (interaction score); with PUM1 PUF domain R3-THF it was 3.81 log2 enrichment (interaction score); with PUM1 PUF domain R4-NNV it was 1.31 log2 enrichment (interaction score); with PUM1 PUF domain R4-PYC, 7.66 log2 enrichment (interaction score); in the experiment with PUM1 PUF domain R4-VPG, 3.14 log2 enrichment (interaction score); with PUM1 PUF domain R4-GRC, 4.62 log2 enrichment (interaction score).

As for “GGCUAGAACUAGUGGAUCCCCCGGCGCCCGGCGGCUCGAGCCCGGGUAAGUGUAUAUAGUCUGCAUGCCGCCGGGCGCCAUGCCUGCAGGUCGACUCUAGAAAACAUG”, the binding signal with PUM1 PUF domain R4-NNV was 3.42 log2 enrichment (interaction score); with PUM1 PUF domain R4-PYC, 7.49 log2 enrichment (interaction score); with PUM1 PUF domain R4-VPG, 2.52 log2 enrichment (interaction score); with PUM1 PUF domain R4-GRC it was 2.46 log2 enrichment (interaction score).

Regarding “GGCUAGAACUAGUGGAUCCCCCGGCGCCCGGCGGCUCGAGCCCGGGUAAGUGUUAAUAGUCUGCAUGCCGCCGGGCGCCAUGCCUGCAGGUCGACUCUAGAAAACAUG”, in the experiment with PUM1 PUF domain R5-THV, the binding signal is 3.33 log2 enrichment (interaction score).

Regarding “GGCUAGAACUAGUGGAUCCCCCGGCGCCCGGCGGCUCGAGCCCGGGUAAGUGUCAAUAGUCUGCAUGCCGCCGGGCGCCAUGCCUGCAGGUCGACUCUAGAAAACAUG”, the binding signal with PUM1 PUF domain R5-RQH is 3.64 log2 enrichment (interaction score).

For “GGCUAGAACUAGUGGAUCCCCCGGCGCCCGGCGGCUCGAGCCCGGGUAAGUGUACAUAGUCUGCAUGCCGCCGGGCGCCAUGCCUGCAGGUCGACUCUAGAAAACAUG”, the binding signal with PUM1 PUF domain R4-NNV was 2.48 log2 enrichment (interaction score); with PUM1 PUF domain R4-PYC it was 6.68 log2 enrichment (interaction score); in the experiment with PUM1 PUF domain R4-VPG it was 2.82 log2 enrichment (interaction score); with PUM1 PUF domain R4-GRC, 0.93 log2 enrichment (interaction score).

As for “GGCUAGAACUAGUGGAUCCCCCGGCGCCCGGCGGCUCGAGCCCGGGUAAGUGUAAGUAGUCUGCAUGCCGCCGGGCGCCAUGCCUGCAGGUCGACUCUAGAAAACAUG”, the binding signal in the experiment with PUM1 PUF domain R3-FRL was 4.24 log2 enrichment (interaction score).
